Test results reported in PubChem BioAssay.
Several values for one entry are separate records, joined by “and”; a condition that tells them apart may be missing. Equal entries are not always repeated. Activity calls are given as the source filed them.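 Rule for the calls, unless noted: active = inhibition at or above 50% relative to wild type and mutant plate controls; inactive = inhibition below 50%.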

Legend:
[1] = inhibitors of TNFa-induced NFkB p65 translocation, primary screen, imaging, HUVEC, MLSMR starter and 10KST1 sets (AID 438;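 active = inhibition above 20% together with a positive visual image hit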;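 note: compound added about 3h40 before a 20 min TNFalpha stimulation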;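 for inhibition: signal is the nuclear over cytoplasmic p65 intensity ratio per well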); settings: HUVEC TNFa-induced p65 nuclear translocation; cell count: measured here: nuclei count (cytotoxicity indicator), at 2.08 µM unless noted; inhibition: at 2 µM, stronger effect = higher value unless noted
[2] = reduction of polyQ htt aggregates in cells – imaging, exon1htt(103Q)mCFP cells, high-content imaging, primary screen (AID 483;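 active = visual image review flags a hit and inhibition of aggregation exceeds 20%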;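 note: compound exposure lasted 3 days before fixation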;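 for nuclei count: percent of the per-plate median nuclei count of sample wells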); settings: exon1htt(103Q)mCFP cell line, aggregate imaging, at 2 µM; inhibition of aggregation: stronger effect = higher value; nuclei count: measured here: cell count, toxicity
[3] = endothelial E-selectin expression blockers – imaging, HUVEC, immunofluorescence, MLSMR starter and 10KST1 sets, primary screen (AID 487;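 active = visually confirmed hit in the image check and inhibition above 20%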;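 for inhibition: signal is fraction of cell area covered by stained E-selectin grains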;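 for nuclei count: 100% = median nuclei count of all wells on the same plate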); settings: HUVEC TNFalpha-induced E-selectin immunofluorescence imaging, at 2 µM; inhibition: stronger effect = higher value; nuclei count: measured here: cell number, toxicity
[4] = Primary imaging screen for DUSP6 inhibitors that restore phospho-Erk in transfected HeLa cells, chemical complementation (AID 609;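 active = compounds giving at least 50% inhibition in the cell-based MKP-3 phosphatase rescue imaging test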;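 for inhibition: phospho-Erk level distribution per well compared with pooled transfected vehicle control wells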); settings: HeLa MKP-3 transfected, phospho-Erk imaging KS statistic, at 10 µM
[5] = target: Dual specificity protein phosphatase 6 (Homo sapiens) (UniProt Q16828); experiment: as above; settings: HeLa MKP-3 transfected, phospho-Erk imaging KS statistic, at 10 µM, stronger effect = higher value
Sequence of Dual specificity protein phosphatase 6 (Homo sapiens) (Q16828 whole entry, looked up): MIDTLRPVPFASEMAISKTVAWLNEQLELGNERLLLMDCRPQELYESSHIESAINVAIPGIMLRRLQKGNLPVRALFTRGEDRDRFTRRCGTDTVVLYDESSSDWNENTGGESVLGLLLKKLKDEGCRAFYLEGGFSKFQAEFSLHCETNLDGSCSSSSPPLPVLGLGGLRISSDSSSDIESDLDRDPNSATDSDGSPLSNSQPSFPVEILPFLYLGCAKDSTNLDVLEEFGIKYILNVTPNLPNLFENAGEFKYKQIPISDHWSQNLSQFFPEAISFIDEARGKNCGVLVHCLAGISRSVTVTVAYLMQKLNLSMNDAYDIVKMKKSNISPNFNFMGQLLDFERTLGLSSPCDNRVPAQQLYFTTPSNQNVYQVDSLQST

[6] = target: Voltage-gated potassium channel subunit beta-2 (Rattus norvegicus) (UniProt P62483); experiment: inhibitors of rat Kvbeta2 reductase activity – biochemical, NADPH fluorescence, primary screen (AID 622;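 active = fluorescence slope higher than the sample average by over 3 SD, cut at about -0.22 in these data, passing the limit was not always enough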;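 note: slope of raw intensity against log time taken from 70 to 1610 s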); settings: recombinant KvBeta, 4-cyanobenzaldehyde reduction, at 10 µM, stronger effect = higher value
Sequence of Voltage-gated potassium channel subunit beta-2 (Rattus norvegicus) (P62483 whole entry, looked up): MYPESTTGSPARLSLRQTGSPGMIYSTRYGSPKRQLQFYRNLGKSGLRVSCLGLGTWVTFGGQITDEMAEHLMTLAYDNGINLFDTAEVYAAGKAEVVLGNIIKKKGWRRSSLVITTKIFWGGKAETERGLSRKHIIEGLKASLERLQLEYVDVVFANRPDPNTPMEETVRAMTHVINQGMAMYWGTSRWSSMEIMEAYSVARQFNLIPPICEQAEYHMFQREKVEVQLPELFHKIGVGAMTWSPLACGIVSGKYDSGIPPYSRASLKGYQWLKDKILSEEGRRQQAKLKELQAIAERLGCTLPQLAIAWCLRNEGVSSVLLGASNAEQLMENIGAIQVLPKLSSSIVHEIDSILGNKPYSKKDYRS

[7] = target: Voltage-gated potassium channel subunit beta-2 (Rattus norvegicus) (UniProt P62483); experiment: enhancers of rat Kvbeta2 NADPH turnover – biochemical, NADPH fluorescence, primary screen (AID 623;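 active = NADPH fluorescence slope more negative than the mean of all samples by about 3 SD, 99.7% confidence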;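 note: fluorescence intensity change per second fitted from 20 to 320 s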); settings: Recombinant KvBeta, NADPH fluorescence decrease slope, 10 min; at 10 µM; stronger effect = lower value
[8] = target: Alpha-2C adrenergic receptor (Homo sapiens) (UniProt P18825); experiment: compounds altering alpha2C-coupled GIRK flux – cell-based, HEK293 alpha2C/GIRK1/2, thallium flux, primary screen (AID 624;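 active = fluorescence slope after compound addition differing from the mean of all screened samples at 99.7% confidence, in either direction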;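 note: slope of fluorescence ratio to pre-addition baseline per second over 15 to 24 s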); settings: thallium flux BTC fluorescence, at 10 µM, actives lie on both sides
Sequence of Alpha-2C adrenergic receptor (Homo sapiens) (P18825 whole entry, looked up): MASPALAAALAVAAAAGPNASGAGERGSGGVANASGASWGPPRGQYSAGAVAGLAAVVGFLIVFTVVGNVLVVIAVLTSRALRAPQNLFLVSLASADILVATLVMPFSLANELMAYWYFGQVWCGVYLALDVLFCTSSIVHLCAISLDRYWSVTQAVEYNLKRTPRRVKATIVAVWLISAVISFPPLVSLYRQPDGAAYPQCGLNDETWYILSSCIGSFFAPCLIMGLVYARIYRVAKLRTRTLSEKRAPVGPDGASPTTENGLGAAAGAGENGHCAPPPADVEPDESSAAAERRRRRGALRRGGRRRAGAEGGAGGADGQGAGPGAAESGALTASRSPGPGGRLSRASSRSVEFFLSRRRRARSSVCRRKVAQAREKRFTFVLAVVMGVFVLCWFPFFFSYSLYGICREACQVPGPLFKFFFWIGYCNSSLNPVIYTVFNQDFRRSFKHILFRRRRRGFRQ

[9] = loss of swimming-algae plug formation – whole organism, Chlamydomonas reinhardtii, WT vs cilia-less mutant, absorbance, 96-well, primary screen (AID 463189); settings: Chlamydomonas reinhardtii gravitaxis, OD600 absorbance, 2 days; at 10 µM; stronger effect = higher value;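 note: 0% = wild type cc124 cells in DMSO and 100% = ciliumless bld1 mutant cells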
[10] = blockers of RIG-like receptor reporter activation – cell-based, Sendai virus stimulus, luciferase, 10K MLSCN set, TLR/RLR signaling modifier project, primary screen (AID 602276;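 active = inhibition at or above 50% at 10 µM; inactive = inhibition below 50%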;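 note: firefly luciferase from ISG56 promoter only with Renilla not read in this screen; 0% = Sendai virus plus DMSO and 100% = medium plus DMSO without virus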); settings: HEK293 RL24 IRF3 luciferase reporter, at 10 µM, stronger effect = higher value
[11] = TLR3 IRF3 reporter activation blockers – cell-based, poly I:C stimulus, luciferase, 10K MLSCN set, primary screen (AID 602277;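 active = inhibition of the reporter signal at or above 50%; inactive = inhibition below 50%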); settings: HEK293-TLR3 RL24 IRF3 luciferase reporter, at 10 µM, stronger effect = higher value
[12] = inhibitors of larval lipid processing in zebrafish, primary screen, whole organism, PED6 fluorescence, gall bladder and intestine (AID 686;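 active = a full or partial loss of lipid-probe fluorescence in the fish gall bladder, intestine or both, judged by eye; inactive = no fluorescence loss, or compound toxic to the fish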;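 note: larvae 5 to 7 days old with five fish per well; signal comes from phospholipase A2 cleavage of quenched PED6 carried via bile; overnight exposure to compound and PED6 before scoring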); settings: Zebrafish larvae PED6 lipid processing, fluorescence scoring
[13] = target: Muscarinic acetylcholine receptor M4 (Homo sapiens) (UniProt P08173); experiment: M4-linked GIRK flux change, two-sided – cell-based, HEK293 M4/GIRK, thallium flux, BTC-AM, M4 allosteric agonist project, primary screen (AID 625;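 active = fluorescence slope after compound addition differing from the mean of all tested samples at 99.7% confidence, mostly higher but some lower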;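 note: thallium influx through GIRK channels coupled to M4 in HEK293 cells with BTC-AM dye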); settings: at 10 µM, actives lie on both sides
Sequence of Muscarinic acetylcholine receptor M4 (Homo sapiens) (P08173 whole entry, looked up): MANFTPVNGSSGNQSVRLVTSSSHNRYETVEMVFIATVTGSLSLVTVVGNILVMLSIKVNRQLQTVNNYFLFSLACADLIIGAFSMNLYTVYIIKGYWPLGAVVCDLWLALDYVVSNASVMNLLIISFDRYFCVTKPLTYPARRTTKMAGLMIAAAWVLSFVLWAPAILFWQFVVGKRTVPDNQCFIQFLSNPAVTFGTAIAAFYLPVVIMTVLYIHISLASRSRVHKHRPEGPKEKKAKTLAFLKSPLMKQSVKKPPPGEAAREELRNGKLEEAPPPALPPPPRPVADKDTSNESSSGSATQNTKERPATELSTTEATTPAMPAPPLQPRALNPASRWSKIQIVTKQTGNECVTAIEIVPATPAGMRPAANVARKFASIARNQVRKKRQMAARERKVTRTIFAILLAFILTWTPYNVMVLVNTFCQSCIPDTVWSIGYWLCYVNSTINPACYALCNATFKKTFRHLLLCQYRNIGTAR

[14] = measured here: cell density z-score
[15] = measured here: nuclear c-Myc green intensity z-score
[16] = measured here: nuclear pErk red intensity z-score, stronger effect = higher value

| SMILES | cell count [1] | inhibition [1] | inhibition of aggregation [2] | nuclei count [2] | inhibition [3] | nuclei count [3] | z-score [4, 14] | z-score [4, 15] | z-score [4, 16] | inhibition [5] | fluorescence slope [6] | NADPH fluorescence slope [7] | slope [8] | inhibition [9] | inhibition [10] | inhibition [11] | outcome [12] | fluorescence slope [13] |
| --- | --- | --- | --- | --- | --- | --- | --- | --- | --- | --- | --- | --- | --- | --- | --- | --- | --- | --- |
| CC(C)[C@H]1C(=O)N2CCC[C@H]2[C@]2(O)O[C@](NC(=O)[C@@H]3C=C4c5cccc6[nH]cc(c56)C[C@H]4N(C)C3)(C(C)C)C(=O)N12 | 501 | 1.6% (inactive) | -14% (inactive) | 110% | -84.6% (inactive) | 122% | -1.33 | -1 | 0.393 | 3.59% (inactive) | -0.451 (inactive) | -1.8e-05 (inactive) | 0.0044 (inactive) | 13.5% (inactive) | 10.2% (inactive) | 18.2% (inactive) | – | – |
| CC(NC(C)(C)C)C(=O)c1cccc(Cl)c1 (stereo not given) | 651 | -1.3% (inactive) | 4% (inactive) | 102% | -75.7% (inactive) | 132% | -0.59 | 0.546 | -0.888 | 12.4% (inactive) | -0.447 (inactive) | -3.7e-05 (inactive) | 0.00462 (inactive) | -4.32% (inactive) and 13.4% (inactive) | 11.7% (inactive) | 29.6% (inactive) | inactive | – |
| O=c1[nH]c(=O)n(-c2cccc3ccccc23)c(O)c1C=NCCCn1ccnc1 | 430 | 2.6% (inactive) | -2.6% (inactive) | 113% | -19% (inactive) | 71.8% | 0.0574 | -0.666 | -0.681 | -5.95% (inactive) | -0.411 (inactive) | -2.1e-05 (inactive) | 0.00458 (inactive) | -5.53% (inactive) | 19% (inactive) | 17.8% (inactive) | inactive | 0.00656 (inactive) |
| CCOc1ccc(-n2c(O)c(C=NCCN3CCNCC3)c(=O)[nH]c2=O)cc1 | 537 | 3.2% (inactive) | -17.4% (inactive) | 96.7% | -38.9% (inactive) | 144% | -0.956 | -1.36 | 0.949 | -4.7% (inactive) | -0.351 (inactive) | -8.4e-06 (inactive) | 0.00537 (inactive) | 8.26% (inactive) | 14.4% (inactive) | 22.5% (inactive) | inactive | – |
| CC(=O)[C@H]1CC[C@H]2[C@@H]3CC[C@H]4C[C@H](O)CC[C@]4(C)[C@H]3C(=O)C[C@]12C | 549 | -11.5% (inactive) | 17.3% (inactive) | 94.7% | -98.9% (inactive) | 100% | -1.19 | -0.45 | 1.1 | -6.41% (inactive) | -0.534 (inactive) | -4.5e-05 (inactive) | 0.00562 (inactive) | 5.76% (inactive) and -1.15% (inactive) | 10.2% (inactive) | 20.7% (inactive) | inactive | – |
